Screens: PubChem, National Center for Advancing Translational Sciences (NCATS)
Rows were chosen to be rich in hits. Some 6.2% of all compounds tested hit in one or more screens of this group.
RORg inh – inhibitors of mouse ROR gamma transcriptional activity. P51450. Drosophila S2 Gal4-RORgamma UAS-luciferase reporter, 20 h. Potency, µM (doses to about 53.6 µM), inactives show at the top dose activity change, negative = inhibition, hits mostly inhibitors. hit rate 5.4% among 310,000; further: nearly all actives have a fitted effect of over 60% in size
Target sequence (P51450 whole entry, looked up, the tested form may be a part): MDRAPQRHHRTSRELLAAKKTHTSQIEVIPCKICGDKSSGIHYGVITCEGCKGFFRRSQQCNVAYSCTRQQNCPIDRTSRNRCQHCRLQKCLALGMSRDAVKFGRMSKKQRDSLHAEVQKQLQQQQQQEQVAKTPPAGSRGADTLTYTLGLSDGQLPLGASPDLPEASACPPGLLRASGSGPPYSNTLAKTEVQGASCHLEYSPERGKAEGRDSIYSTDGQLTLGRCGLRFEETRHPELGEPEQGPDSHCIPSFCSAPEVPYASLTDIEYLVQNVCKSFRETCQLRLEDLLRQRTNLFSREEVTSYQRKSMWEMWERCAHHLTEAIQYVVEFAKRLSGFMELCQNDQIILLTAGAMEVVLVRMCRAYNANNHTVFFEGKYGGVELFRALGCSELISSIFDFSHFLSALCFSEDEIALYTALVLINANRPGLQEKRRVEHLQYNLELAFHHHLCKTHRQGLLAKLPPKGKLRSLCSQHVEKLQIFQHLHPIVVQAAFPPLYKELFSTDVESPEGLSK
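Stably transfected Drosophila Schneider cells are the test system, with ROR gamma fused to Gal4 and luciferase under UAS control; luminescence is read after 20 hr of 700 uM copper sulfate induction at ambient temperature.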
KinaseGlo FLuc – blocks Kinase-Glo luciferase, a counter-screen artifact | Kinase-Glo luciferase, ATP luminescence, 8 min | Potency, µM (series often up to 38.3 µM), for inactives: at the top dose activity change, negative = inhibition, usual class: inhibitors | Q27757 | hit rate 0.28% among 200,000; further: nearly all actives have a fitted effect of over 60% in size
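Compounds were added to a substrate mix at pH 7.2 (50 mM imidazole, 10 uM ATP, within the enzyme's linear range), followed by Kinase-Glo detection reagent; luminescence was measured after 8 minutes at ambient temperature.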
VP16 counter – counter-screen for ROR gamma inhibitors: Gal4-VP16 reporter | Drosophila S2 Gal4-VP16 UAS-luciferase, luminescence, 20 h | Potency, µM (series often up to 53.6 µM), inactives show at the highest dose activity, negative = inhibition, actives largely listed as inhibitors | hit rate 3.5% among 310,000 | AID 2546;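 further: Gal4-VP16 expression switched on by copper sulfate through the metallothionein promoter; nearly all actives have a fitted effect of over 50% in size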
* hit, by the source's call; ? = inconclusive; nt = not tested or not shown; [ ] = remark or other dose. The call rests on the fitted dose curve; in most records, active means well fitted curve in the direction sought with a large enough effect; inconclusive means small, poorly fitted or top-dose-only effect, or another doubt; inactive means no such curve, though single readings can be large; an effect the other way counts as inactive or inconclusive. On the % scale 0 is the no-effect control and ±100 the full control effect; potency means the concentration at half of the fitted maximal effect.

SMILES | RORg inh | KinaseGlo FLuc | VP16 counter
Cc1c(O)ccc2c(CC(=O)N[C@@H](Cc3ccc(O)cc3)C(=O)O)cc(=O)oc12 | 7% | nt | 3%
COc1cc2c(cc1OC)CN(C(=S)Nc1ccc(Cl)cc1)CC2 | ? | nt | -16%
CCCCOc1ncnc2c1[nH]c1ccc(OCC)cc12 | 2% | -6% | 5%
COCCCN1C(=O)C(=O)/C(=C(/O)c2ccc(S(=O)(=O)N3CCCCC3)cc2)C1c1cccc(OC)c1 (stereo not given) | -22% | nt | 7%
NC(=O)NCC12CC3CC(CC(C3)C1)C2 | -15% | -5% | -7%
COc1ccc2[nH]cc(CCNc3cc(-c4cccnc4)ncn3)c2c1 | 0% | nt | -7%
Nc1cc(Cl)c(NC2=NCCN2)c(Cl)c1 | 10% | -3% | 0%
CCN(CC)c1ccc(/C=N/NC(=O)c2cc(C)nc3ccccc23)cc1 | 11µM* | nt | ?
O=C(Nc1ncccc1O)c1ccc(Oc2ccccc2)cc1 | ? | nt | 14µM*
O=C(CC1CCCCC1)NCc1nc(-c2ccccc2)no1 | 35% | nt | -13%
N#Cc1cc([N+](=O)[O-])ccc1N1CCN(c2ccccc2O)CC1 | ? | -3% | 0%[10 µM]
CC(=O)n1cc(/C=N/NC(=O)c2ccccc2O)c2ccccc21 | 2.8µM* | nt | 3.5µM*
CCn1cc(C(=O)N[C@H](C(=O)NCCCn2ccnc2)C(C)C)c(=O)c2cc3c(cc21)OCO3 | -8% | nt | 4%
CC1(C)Cc2cccc(C(=O)NC3CCN(Cc4ccccc4)CC3)c2O1 | 33% | nt | 3%
O=S(=O)(c1ccc(NC(=S)NCc2ccc(F)cc2)cc1)N1CCOCC1 | -4% | nt | -1%
COc1ccc(N=C2C(=O)N3c4c(cccc42)C(C)=CC3(C)C)cc1 | -28% | -3% | -2%
CC1=CC(C)(C)n2c(O)c(N=NC(N)=S)c3c(C)ccc1c32 | 4.5µM* | nt | 2.5µM*
O=C(C1CC1)N1CCC(c2nc(-c3ccc(S(=O)(=O)NCC4CCCO4)cc3)no2)CC1 (stereo not given) | 26%[0.365 µM] | 0% | nt
O=C1[C@@H]2[C@@H]3C[C@@H]([C@H]4ON=C(c5ccc(OCc6ccccc6)cc5)[C@@H]34)[C@@H]2C(=O)N1c1ccc2c(c1)OCO2 | 1% | 0% | -14%
COc1ccc(C(=O)NC(=S)NNC(=O)Cc2cccs2)cc1 | 6.3µM* | 10% | ?
Cn1nccc1-c1cc(Cl)cc(Cl)c1O | ? | nt | 32µM*
CCCc1cc(C(=O)N2CCCC(Cc3ccccc3C)(C(=O)OCC)C2)no1 (stereo not given) | -6% | nt | 1%
CCCNC(=O)/C=C/c1ccc(C(C)C)cc1 | -7% | -3% | 0%
O=C(C#Cc1cccc([N+](=O)[O-])c1)c1ccccc1 | 2.8µM* | -5% | 3.2µM*
O=C(CNC1CCCCCC1)c1cccs1 | 7%[10 µM] | 3% | 5%
SMILES | RORg inh | KinaseGlo FLuc | VP16 counter
O=C(O)CCCC(=O)Nc1ccc(OCc2nc3ccccc3s2)cc1 | 9% | 1% | 18%
CCCn1c(C(C)NS(=O)(=O)c2ccccc2)n[nH]c1=S (stereo not given) | 10µM* | nt | -6%
COc1ccc(OCC(=O)N2N=C(C)CC2(O)C(F)(F)F)cc1 (stereo not given) | 6.3µM* | 1% | ?
Cc1ccc2nc(NNC(=O)c3ccc(S(=O)(=O)N4CCc5ccccc5C4)cc3)sc2c1 | -1% | 0% | -10%
S=C(Nc1ccccc1)c1nc2ccccc2s1 | 1.1µM* | -8% | 0.71µM*
CCNc1ncc2nc(CCc3ccccc3)c(=O)n(CCOC)c2n1 | -1% | 2% | -8%
O=[N+]([O-])c1cccc(S(=O)(=O)Nc2nc3ccccc3nc2Nc2cccc(S(=O)(=O)N3CCCCC3)c2)c1 | ? | 3% | 11µM*
COc1ccc(CCNC(=O)Oc2ccccc2)cc1OC | -10% | nt | -3%
CC[C@H](C)[C@H](NC(=O)[C@H](CCC(=O)O)NC(=O)[C@@H](N)CO)C(=O)N[C@@H](CCC(N)=O)C(=O)N[C@@H](CC(C)C)C(=O)N[C@@H](CCSC)C(=O)N[C@@H](Cc1cnc[nH]1)C(=O)N[C@@H](CC(N)=O)C(=O)N[C@@H](CC(C)C)C(=O)NCC(=O)N[C@@H](CCCCN)C(=O)N[C@@H](Cc1cnc[nH]1)C(=O)N[C@@H](CC(C)C)C(=O)N[C@@H](CC(N)=O)C(=O)N[C@@H](CO)C(=O)N[C@@H](CCSC)C(=O)N[C@@H](CCC(=O)O)C(=O)N[C@@H](CCCNC(=N)N)C(=O)N[C@H](C(=O)N[C@@H](CCC(=O)O)C(=O)N[C@@H](Cc1c[nH]c2ccccc12)C(=O)N[C@@H](CC(C)C)C(=O)N[C@@H](CCCNC(=N)N)C(=O)N[C@@H](CCCCN)C(=O)N[C@@H](CCCCN)C(=O)N[C@@H](CC(C)C)C(=O)N[C@@H](CCC(N)=O)C(=O)N[C@@H](CC(=O)O)C(=O)N[C@H](C(=O)N[C@@H](Cc1cnc[nH]1)C(=O)N[C@@H](CC(N)=O)C(=O)N[C@@H](Cc1ccccc1)C(=O)O)C(C)C)C(C)C | 9% | nt | -7%
CCCCCCCCCCCCOCC1CO1 (stereo not given) | -3% | nt | -1%
Cc1ccccc1NC(=O)c1cc2ccccn2n1 | -74% | nt | ?
C=CCNC(=S)NCc1ccccc1OC | 11µM* | 1% | ?
COCC(=O)N/N=C\c1cccc(OC)c1OC/C=C/c1ccccc1 | 13µM* | nt | ?
CN(Cc1ccccc1)C(=O)CCCn1c(=O)c2cccn2c2cccnc21 | 2% | nt | 2%
CCOc1ccccc1NC(=S)N1CCN(c2ccc(OC)cc2)CC1 | 11µM* | nt | 18µM*
CCCc1ccc(OCc2ccc(C(=O)N3CCCC3)o2)cc1 | ? | nt | -25%
COc1ccc(-c2cccc(NC(=O)COc3ccc(Cl)cc3)c2)nn1 | 15% | nt | 21%
Cc1ccc(NC(=O)COC(=O)CN2C(=O)NC(C)(C)C2=O)cc1S(=O)(=O)N1CCOCC1 | 4% | 1% | -9%
